# Measured values taken from PubChem BioAssay AID2472 (National Center for Advancing Translational Sciences (NCATS), 2010).
# Values joined by “and” are separate entries in the source; they are usually repeats but may differ in a detail not shown here. Equal values may be shown once. Out of some 290,000 compounds screened, about 2,000 (0.69%) were called active. No stated cut-off is given here; in the data, active means activity change below about -30%; inactive means the rest, inconclusive results apart. The sample as a whole holds a higher share of actives than the screen did. Some structures have more than one record in an assay (separate samples or runs), and their calls can disagree.
# Experiment: qHTS Assay for Inhibitors of Fructose-1,6-bisphosphate Aldolase from Giardia Lamblia: Coupling assay counterscreen
# Settings: coupling enzyme system counterscreen, AmpLite Red fluorescence; at 58.2 µM (top of the series)
# Text: MLPCN Grant: MH085699-01 Assay Provider: Osnat Herzberg, University of Maryland NCGC Assay Overview: The objective of this project is to obtain compounds that inhibit Giardia lamblia growth. G. lamblia is a human pathogen which afflicts impoverished nations; it is the most common cause of outbreaks of diarrhea in the United States. During the course of our study of potential drug targets in Giardia, we have identified the Class II (Zn2+ functions in electrophilic catalysis) fructose-1,6-bisphosphate aldolase (FBPA) as an excellent candidate for drug targeting. FBPA is a key glycolytic pathway enzyme, essential for G. lamblia survival. The human FBPA belongs to the Class I aldolases, which have a different substrate binding site structure and a radically different catalytic mechanism (employing a lysine-Schiff base intermediate). Therefore, affinity-based or mechanism-based inhibitors of the Giardia FBPA are expected not to interfere with the catalytic function of the human FBPA. A glyceraldehyde-3-phosphate dehydrogenase/triose phosphate isomerase/NAD/arsenate coupled assay was adapted to the 1536-well HTP format for use in the primary screen. This was done by coupling it to a diaphorase/resazurin/resorufin reaction that can be monitored by fluorescence (excitation, 544 nm; emission, 590 nm). Compounds identified in this screen will be further evaluated by coupling the […]/triose phosphate isomerase/NADH assay to a phenazine methosulfate/tetranitroblue tetrazolium color reaction. False positives due to the dehydrogenases and diaphorase inhibition will be eliminated, and selectivity assay will triage inhibitors of mammalian triose phosphate isomerase and the Class I FBPA. G. lamblia FBPA inhibitors identified by the in vitro analyses will be examined for growth inhibition of Giardia trophozoites, and for cytotoxicity in human cells. This assay specifically addresses whether activity observed in the primary screen (AID 2451) is related to inhibition of the coupling assay used, as opposed to inhibition of aldolase. Actives in this assay are considered inconclusive for activity against aldolase.
# NCGC Assay Protocol: Step,Parameter,Value,Description 1,Coupling enzyme reagent,2 uL,glyceraldehyde-3-phosphate 2,Compound,23 nL,3.68 nM-57.5 uM final concentration 3,Time,10 min,RT Incubation 4,Substrate/detection Reagent,2 uL,Substrate + enzyme coupling system + AmpLite Red kit 5,Time,20 min,RT Incubation 6,Detector,525 nm/598 nm (Fluorescence),ViewLux Fluorescence Read (Read 1) Notes: 1,Medium-binding black solid-bottom Kalypsys plates. FRD or Kalypsys dispenser. 2,Compound Library (10 mM ,1:5 dilution). Pin-transferred for a [final] range of 3.68 nM-57.5 uM. 3,RT incubation 4,FRD or Kalypsys dispenser, 2 uL of reaction mixture. Bottle kept at 4C and covered in foil to protect from light. 5,RT incubation 6,ViewLux Protocol 1194; Excitation filter wheel A (525/20 Pol; BODIPY TMR FP), Emission filter wheel B (598/25 S; BODIPY TMR FP S). Keywords: Fructose-bisphosphate aldolase, FBPA , Giardia lamblia , Giardia, HTS, Inhibitors
# On the % scale 0 is the no-effect control and ±100 the full control effect.
row,SMILES,"activity change, negative = inhibition"
1,C[C@]12O[C@H](C[C@@]1(O)C(=O)O)n1c3ccccc3c3c4c(c5c6ccccc6n2c5c31)CNC4=O,0.208% (inactive)
2,CCOC(=O)C(O)(c1ccc(NC(=O)c2ccco2)c(OC)c1)C(F)(F)F (stereo not given),-4.29% (inactive)
3,N#Cc1cc(Br)c(O)c(Br)c1,2.57% (inactive)
4,Nc1ccc(-c2ccc(N)c(N)c2)cc1N,3.84% (inactive)
5,CC(=O)[O][Sn]([c]1ccccc1)([c]1ccccc1)[c]1ccccc1,-1.83% (inactive)
6,CCOC(=O)c1c(N)n(Cc2ccccc2)c2nc3ccccc3nc12,-2.59% (inactive)
7,C[C@H]1C/C=C/[C@@H]2[C@@H]3O[C@]3(C)[C@@H](C)[C@H]3[C@H](Cc4ccccc4)NC(=O)[C@]32OC(=O)O/C=C/[C@](C)(O)C1=O,1.28% (inactive)
8,NCCc1c[nH]c2ccc(O)cc12,-9.84% (inactive) and -40.6% (active)
9,Cc1cccc2c(CCN)c[nH]c12,-2.64% (inactive)
10,CN(C)C[C@H]1CCCC[C@]1(O)c1cccc(O)c1,0.267% (inactive)
11,C[C@@H]1C[C@H]2CC[C@H](O2)[C@H](C)C(=O)O[C@@H](C)C[C@@H]2CC[C@@H](O2)[C@@H](C)C(=O)O[C@H](C)C[C@H]2CC[C@H](O2)[C@H](C)C(=O)O[C@@H](C)C[C@@H]2CC[C@@H](O2)[C@@H](C)C(=O)O1,-0.707% (inactive)
12,COc1cc(Cn2c(N)c(C(=O)NCc3ccco3)c3nc4ccccc4nc32)cc(OC)c1OC,-52% (active)
13,C/C(CCc1c[nH]c2ccccc12)=N\O,-2.5% (inactive)
14,CO[C@H]1[C@@H](O)[C@@H](C)O[C@H](O[C@H]2[C@H](Oc3cccc4c(O)c5c(=O)oc6ccc(C)c7c(=O)oc(c34)c5c67)O[C@H](C)[C@H](O)[C@@H]2O)[C@@H]1O,-47.8% (active)
15,CCCCCCCCCCCCN=C(N)N,-0.411% (inactive)
